SMILES strings stand for the structures. ± gives the standard deviation of the averaged measurements.

This assay has as its system IL-6-GFP PC-9GR. Briefly: cell viability (CCK-8 OD) relative to DMSO control (fraction of control); higher = more viable cells. Conditions: compound concentration: 10 uM; treatment time: 48 h. The essentials: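 Each well's viability is its CCK-8 optical density divided by that of the vehicle control well. The cells, PC-9 and PC-9GR lung cancer lines overexpressing IL-6-GFP from a lentiviral construct, were seeded at 3000 cells/well in 96-well plates and exposed for 48 h to each compound of a purchased 510-compound library at a final 10 μM, in two independent replicates.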
For the compound `CCCCC(=O)OC1(C(=O)CO)C(C)CC2C3CCC4=CC(=O)C=CC4(C)C3(F)C(O)CC21C` (stereo not given) [Betamethasone Valerate], the cell viability stood at 1.11 ± 0.14.

`Cc1cncc(CN2CCC(=C3c4ccc(Cl)cc4CCc4cccnc43)CC2)c1.O=C(O)/C=C/C(=O)O` [Rupatadine Fumarate] displayed a cell viability of 0.996 ± 0.05.

The compound `COc1cc(C2Oc3cc(C4Oc5cc(O)cc(O)c5C(=O)C4O)ccc3OC2CO)ccc1O` (stereo not given) [Silibinin] gave a cell viability of 1.36 ± 0.07.

`CC(Oc1cc(-c2cnn(C3CCNCC3)c2)cnc1N)c1c(Cl)ccc(F)c1Cl` (stereo not given) gave a cell viability of 0.43 ± 0.21.

Consider `CC(C)(O)c1ccccc1CCC(SCC1(CC(=O)O)CC1)c1cccc(/C=C/c2ccc3ccc(Cl)cc3n2)c1` (stereo not given) [Montelukast], for which the cell viability was found to be 1.11 ± 0.26.

In turn, `CNC(=O)c1ccc(N2C(=S)N(c3ccc(C#N)c(C(F)(F)F)c3)C(=O)C2(C)C)cc1F` [Enzalutamide (MDV3100)] had a cell viability of 1.04 ± 0.077.

Consider `COc1ccc2c(c1)nc(S(=O)Cc1ncc(C)c(OC)c1C)[n]2[Na]` (stereo not given) [Esomeprazole sodium], for which the cell viability amounted to 1.26 ± 0.2.

On to `CC(C(=O)O)c1ccc(-c2ccccc2)c(F)c1` (stereo not given) [Flurbiprofen], for which the cell viability was 1.04 ± 0.39.

For the compound `CC(C)(C)c1nc(-c2cccc(NS(=O)(=O)c3c(F)cccc3F)c2F)c(-c2ccnc(N)n2)s1.CS(=O)(=O)O` [Dabrafenib Mesylate], the cell viability amounted to 0.922 ± 0.18.

For the compound `CCCC(=O)OC1(C(=O)CCl)C(C)CC2C3CCC4=CC(=O)C=CC4(C)C3(F)C(=O)CC21C` (stereo not given) [clobetasone butyrate], the cell viability worked out at 0.995 ± 0.17.

In turn, `CC(C)c1nc(N(C)S(C)(=O)=O)nc(-c2ccc(F)cc2)c1/C=C/C(O)CC(O)CC(=O)O` (stereo not given) [Rosuvastatin] registered a cell viability of 1.56 ± 0.24.

`CS(=O)(=O)Nc1cc2occ(NC=O)c(=O)c2cc1Oc1ccccc1` [Iguratimod] came in with a cell viability of 1.46 ± 0.37.

`N#Cc1ccc(C2CCCc3cncn32)cc1` (stereo not given) [Fadrozole] displayed a cell viability of 0.6645 ± 0.0044.

On to `CCC(C)C(=O)OC1CC(O)C=C2C=CC(C)C(CCC(O)CC(O)CC(=O)O)C21` (stereo not given) [Pravastatin], for which the cell viability is 1.48 ± 0.39.

`Cc1nc(-c2ccc(OCC(C)C)c(C#N)c2)sc1C(=O)O` [Febuxostat] returned a cell viability of 1.38 ± 0.24.

As for `Cc1ccc(Nc2nccc(N(C)c3ccc4c(C)n(C)nc4c3)n2)cc1S(N)(=O)=O.Cl`, the cell viability was determined as 0.886 ± 0.13.

The compound `O=C(O)CCCN1CCC(OC(c2ccc(Cl)cc2)c2ccccn2)CC1` (stereo not given) [Bepotastine] had a cell viability of 0.797 ± 0.031.

For the compound `CC(=O)N1CC(O)CC1C(=O)O` (stereo not given) [Oxaceprol], the cell viability came out at 1.22 ± 0.15.

In turn, `O=C1OC(OC(=O)c2cccnc2Nc2cccc(C(F)(F)F)c2)c2ccccc21` (stereo not given) [Talniflumate] had a cell viability of 1 ± 0.022.

As to `O=C([O-])c1cc(N=Nc2ccc(O)c(C(=O)[O-])c2)ccc1O.[Na+].[Na+]` [Olsalazine Sodium], the cell viability worked out at 1.12 ± 0.053.

In the case of `Cn1cnc2c(F)c(Nc3ccc(Br)cc3F)c(C(=O)NOCCO)cc21`, the cell viability stood at 0.812 ± 0.043.

Turning to `Cl.c1ccc(CN(CC2=NCCN2)c2ccccc2)cc1` [Antazoline HCl], the cell viability was found to be 0.998 ± 0.082.

In turn, `CC(C(=O)O)c1cccc(C(=O)c2ccccc2)c1` (stereo not given) [Ketoprofen] yielded a cell viability of 1.64 ± 0.37.

For the compound `Cl.O=C(OCC(O)CO)c1ccccc1Nc1ccnc2cc(Cl)ccc12` (stereo not given) [Glafenine HCl], the cell viability is 1.04 ± 0.32.

The compound `Cc1nc(Nc2ncc(C(=O)Nc3c(C)cccc3Cl)s2)cc(N2CCN(CCO)CC2)n1` [Dasatinib] displayed a cell viability of 0.953 ± 0.026.

`CN(C)c1cc(CNCC(C)(C)C)c(O)c2c1CC1CC3C(N(C)C)C(O)=C(C(N)=O)C(=O)C3(O)C(O)=C1C2=O.Cc1ccc(S(=O)(=O)O)cc1` (stereo not given) [Omadacycline tosylate] yielded a cell viability of 1.02 ± 0.039.

Turning to `CN1CCN(C(c2ccccc2)c2ccccc2)CC1.Cl.Cl` [Cyclizine 2HCl], the cell viability came out at 1.06 ± 0.31.

Compound `COc1ccc2c(c1)c(CC(=O)OCC(=O)O)c(C)n2C(=O)c1ccc(Cl)cc1` [Acemetacin] showed a cell viability of 1.07 ± 0.14.

Consider `CCOc1ccc(Cc2cc(C3OC(CO)C(O)C(O)C3O)ccc2Cl)cc1` (stereo not given) [Dapagliflozin], for which the cell viability is 1.37 ± 0.23.

Regarding `Cl.Cl.O=C(O)COCCN1CCN(C(c2ccccc2)c2ccc(Cl)cc2)CC1` (stereo not given) [Cetirizine DiHCl], the cell viability is 1.08 ± 0.0043.

The compound `COc1ccc(C2OCC3C(c4cc(OC)c(OC)c(OC)c4)OCC23)cc1OC` (stereo not given) [Magnolin] displayed a cell viability of 0.791 ± 0.087.

Compound `COc1c(-c2ccc3cc(NS(C)(=O)=O)ccc3c2)cc(-n2ccc(=O)[nH]c2=O)cc1C(C)(C)C` [Dasabuvir(ABT-333)] returned a cell viability of 0.7838 ± 0.0059.

Compound `CN(N=O)C(=O)NC1C(O)OC(CO)C(O)C1O` (stereo not given) [Streptozotocin (STZ)] gave a cell viability of 1.23 ± 0.087.

The compound `Cc1ccc(C(=O)c2ccc(CC(=O)O)n2C)cc1` [Tolmetin] came in with a cell viability of 1.11 ± 0.13.

Compound `COC1OC2OC3(C)CCC4C(C)CCC(C1C)C24OO3` (stereo not given) [Artemether] displayed a cell viability of 1.29 ± 0.17.

In turn, `CC(CCC(=O)[O-])C1CCC2C3C(O)CC4CC(O)CCC4(C)C3CC(O)C12C.[Na+]` (stereo not given) [Sodium cholate] returned a cell viability of 0.344 ± 0.23.

As to `Cc1cc(C(C)(C)C)cc(C)c1CC1=NCCN1` [Xylometazoline], the cell viability came out at 0.674 ± 0.26.

Compound `CCOc1ccc(NC(C)=O)cc1` [Phenacetin] showed a cell viability of 1.24 ± 0.33.

The compound `C=CC(=O)Nc1cccc(Oc2nc(Nc3ccc(N4CCN(C)CC4)cc3)nc3ccsc23)c1` registered a cell viability of 0.393 ± 0.19.

On to `CC(N)c1ccc(C(=O)Nc2ccnc3[nH]ccc23)cc1.Cl.Cl` (stereo not given), for which the cell viability is 0.973 ± 0.42.

(Values after the supplement of paper PMC8866396.)
